Reference: PubChem BioAssay (EPA / NIEHS)
Several values for one entry are separate records, joined by “and”; a condition that tells them apart may be missing. Equal values may be shown once. Results filed as inconclusive are left out. Where a structure was tested more than once in an assay, its records may differ in their call. Activity calls are given as the source filed them. The calls were made as follows, unless noted: active = hit-call score of the fitted dose curve at least 0.9, where 1 is the maximum; inactive = score below 0.9.

Key:
[1] = biological target: Myc proto-oncogene protein (Homo sapiens) (UniProt P01106); test: ATG_Myc_CIS: Attagene CIS-FACTORIAL HepG2 Assay for human Myelocytomatosis (Myc) Proto-Oncogene Transcription Factor (AID 2282990); settings: HepG2, Attagene cis-reporter transcription factor activity; actives raise or lower the signal
Summary of the method: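 Fluorescence intensity of reporter-specific cDNA fragments, separated by capillary electrophoresis, gives the signal. Transfected HepG2 cells carrying cis-promoter reporter constructs are incubated with compound for 24 h; DMSO serves as baseline.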

[2] = ATG_NF_kB_CIS: Attagene CIS-FACTORIAL HepG2 Assay for human Nuclear Factor Kappa B (NF-kB) (AID 2282991); settings: HepG2 Attagene cis-factorial NF-kB reporter mRNA; actives raise or lower the signal
Summary of the method: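 Transient MRTU transfection of human HepG2 liver cells → 24 h chemical exposure → total RNA, oligo(dT) RT → PCR, 6-FAM primer extension, HpaI digest 2 h 37 C → CE fragment analysis. Bidirectional fitting, DMSO negative control.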

[3] = ATG_NRF2_ARE_CIS: Attagene CIS-FACTORIAL HepG2 Assay for human Nuclear Factor Erythroid 2 Related Factor 2 (NFR2) response to Antioxidant Response Elements (ARE) (AID 2282992); settings: HepG2 Attagene ARE/NRF2 reporter, transcription factor activity; actives raise or lower the signal;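 as to AC50: reporter mRNA level measured by RT-PCR and capillary electrophoresis fluorescence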
Summary of the method: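 Cis-factorial assay: transfected HepG2 reporter library, 24 h dosing, mRNA readout via RT-PCR/CE; DMSO-referenced bidirectional analysis.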

[4] = ATG_Oct_MLP_CIS: Attagene CIS-FACTORIAL HepG2 Assay for human Octamer-Binding Transcription Factor (Oct) (AID 2282993); settings: HepG2 Attagene cis-factorial Oct reporter, mRNA; actives raise or lower the signal
Summary of the method: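 Transfected HepG2 cells, 24 h treatment. Reporter mRNA quantified by RT-PCR–capillary electrophoresis; bidirectional fitting against DMSO.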

[5] = biological target: Cellular tumor antigen p53 (Homo sapiens) (UniProt P04637); test: ATG_p53_CIS: Attagene CIS-FACTORIAL HepG2 Assay for human p53 Transcription Factor (AID 2282994); settings: HepG2 p53 cis-element reporter, Attagene mRNA; actives raise or lower the signal
Summary of the method: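 Using HepG2 hepatoma cells carrying cis-acting multiplexed reporters, mRNA induction is detected after a 24 h exposure. Gain- and loss-of-signal responses are fitted relative to DMSO-treated cells.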

[6] = BSK_3C_TissueFactor: BioMAP Diversity Plus: 3C Assay for Tissue Factor Biomarker Activity (AID 2282997); settings: BioMAP 3C HUVEC, tissue factor biomarker readout; actives raise or lower the signal
Summary of the method: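 Endothelial monolayers (human umbilical vein, primary) are dosed, incubated 24 h, and assayed for Tissue Factor by ELISA; DMSO serves as negative control for bidirectional fitting.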

[7] = BSK_3C_uPAR: BioMAP Diversity Plus: 3C Assay for Urokinase-type plasminogen activator receptor (uPAR) Biomarker Activity (AID 2282998); settings: BioMAP 3C HUVEC, uPAR biomarker ELISA; actives raise or lower the signal
Summary of the method: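 Readout: ELISA for surface uPAR. System: human umbilical vein endothelial primary cells, 24 h after chemical exposure. Analysis: bidirectional fit, DMSO baseline.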

[8] = BSK_3C_VCAM1: BioMAP Diversity Plus: 3C Assay for Vascular cell adhesion molecule 1 (VCAM1) Biomarker Activity (AID 2282999); settings: BioMAP 3C HUVEC, VCAM1 ELISA, cytokine-stimulated; actives raise or lower the signal
Summary of the method: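 Human umbilical vein endothelial cells (3C system), biomarker read by ELISA 24 h after dosing; bidirectional fit against DMSO baseline. Cytotoxicity tracked by SRB total-protein staining in parallel cultures at biomarker time.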

[9] = BSK_4H_Eotaxin3: BioMAP Diversity Plus: 4H Assay for Eotaxin 3 Biomarker Activity (AID 2283000); settings: primary human endothelial cells (HUVEC); actives raise or lower the signal
Summary of the method: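 ELISA quantitation of CCL26 (Eotaxin-3) protein from chemically dosed human vascular endothelial cells at 24 h; increases and decreases both scored relative to DMSO-treated baseline.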

[10] = biological target: human Peroxisome Proliferator-activated Receptor alpha (PPARa), PPARA (gene 5465) (UniProt Q07869); test: ATG_PPARa_TRANS: Attagene TRANS-FACTORIAL HepG2 Assay for human Peroxisome Proliferator-activated Receptor alpha (PPARa) (AID 2283001; active = hit-call score of the fitted dose curve at least 0.9, where 1 is the maximum;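 as to AC50: potency for gain of reporter signal over DMSO so agonist or activator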)
Summary of the method: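 Measures transcriptional activity of an exogenous chimeric PPARa-Gal4 protein in transiently transfected HepG2 cells after 24 h dosing. Reporter mRNA quantified via RT-PCR and capillary electrophoresis; DMSO served as negative control.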

Measured: AC50

Chain of human Peroxisome Proliferator-activated Receptor alpha (PPARa), PPARA (gene 5465) (Q07869 whole entry, looked up, the tested form may be a part): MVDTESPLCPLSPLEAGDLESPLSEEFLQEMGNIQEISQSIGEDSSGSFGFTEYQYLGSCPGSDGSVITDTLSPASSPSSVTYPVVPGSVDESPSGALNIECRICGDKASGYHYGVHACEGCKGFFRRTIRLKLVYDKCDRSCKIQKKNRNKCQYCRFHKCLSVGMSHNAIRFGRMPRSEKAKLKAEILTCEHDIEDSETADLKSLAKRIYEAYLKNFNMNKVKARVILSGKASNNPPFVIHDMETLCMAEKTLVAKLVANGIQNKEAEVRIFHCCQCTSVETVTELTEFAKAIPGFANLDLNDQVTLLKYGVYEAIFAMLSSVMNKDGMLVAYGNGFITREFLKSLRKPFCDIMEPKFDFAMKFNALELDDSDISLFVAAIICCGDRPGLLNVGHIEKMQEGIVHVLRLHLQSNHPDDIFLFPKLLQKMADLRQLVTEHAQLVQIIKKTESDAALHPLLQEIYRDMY
Chain of Myc proto-oncogene protein (Homo sapiens) (P01106 whole entry, looked up, the tested form may be a part): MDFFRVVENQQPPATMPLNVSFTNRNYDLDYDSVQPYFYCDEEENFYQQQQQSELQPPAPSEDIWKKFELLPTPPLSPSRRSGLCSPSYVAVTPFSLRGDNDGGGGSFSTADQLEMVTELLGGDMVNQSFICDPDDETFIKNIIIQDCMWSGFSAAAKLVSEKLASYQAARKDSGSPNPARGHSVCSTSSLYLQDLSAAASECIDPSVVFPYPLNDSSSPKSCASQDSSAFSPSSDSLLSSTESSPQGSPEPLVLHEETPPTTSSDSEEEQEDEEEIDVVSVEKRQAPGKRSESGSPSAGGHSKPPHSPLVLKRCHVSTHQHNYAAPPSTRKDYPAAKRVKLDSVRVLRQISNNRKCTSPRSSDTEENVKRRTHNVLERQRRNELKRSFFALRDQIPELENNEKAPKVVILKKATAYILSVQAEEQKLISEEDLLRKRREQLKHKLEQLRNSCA
Chain of Cellular tumor antigen p53 (Homo sapiens) (P04637 whole entry, looked up): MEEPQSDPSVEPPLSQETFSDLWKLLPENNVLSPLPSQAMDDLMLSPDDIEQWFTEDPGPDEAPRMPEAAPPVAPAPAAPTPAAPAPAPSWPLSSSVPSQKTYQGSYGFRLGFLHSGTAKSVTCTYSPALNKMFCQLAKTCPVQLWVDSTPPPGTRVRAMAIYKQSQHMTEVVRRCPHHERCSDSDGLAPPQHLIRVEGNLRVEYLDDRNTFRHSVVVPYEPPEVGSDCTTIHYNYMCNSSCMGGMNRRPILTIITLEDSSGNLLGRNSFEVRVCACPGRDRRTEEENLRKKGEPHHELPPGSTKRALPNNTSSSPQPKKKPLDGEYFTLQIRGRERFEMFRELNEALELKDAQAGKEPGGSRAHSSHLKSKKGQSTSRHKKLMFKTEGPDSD

Oc1ccc(O)cc1
active: [3] 16.6 µM | [8] 15.6 µM | [9] 20 µM
inactive: all other assays above

CC1(C)C(=O)NC(=O)N1CO
not listed: [10]
inactive: all other assays above

OCC(CO)n1cnc(-c2ccc(F)cc2)c1-c1ccnc(Oc2ccccc2)n1
active: [3] 25.3 µM
inactive: all other assays above

Cc1ccc(C(C)(C)C)c(O)c1
inactive: [9]
active: [1] 100 µM | [2] 164 µM | [3] 65.3 µM | [4] 144 µM | [5] 182 µM | [6] 27.6 µM | [7] 32.6 µM | [8] 34.6 µM

O=C1OC(c2ccc(O)cc2)(c2ccc(O)cc2)c2ccccc21
inactive: [5] | [6] | [9]
active: [1] 180 µM | [2] 176 µM | [3] 177 µM | [4] 26.2 µM | [7] 14.6 µM | [8] 29.7 µM

CCCCc1nc2cccnc2n1Cc1ccc(-c2ccccc2-c2nnn[nH]2)cc1
active: [3] 100 µM
inactive: all other assays above

Cc1cc(SC2=C(O)C[C@@](CCc3ccc(N)cc3)(C(C)C)OC2=O)c(C(C)(C)C)cc1CO
active: [3] 4.49 µM
not listed: [10]
inactive: all other assays above

CC1=C(C)S(=O)(=O)CCS1(=O)=O
active: [3] 17.8 µM | [5] 130 µM
inactive: all other assays above

O=C(O)CN(CC(=O)O)CC(=O)O
inactive: all assays above

CN(C)CCCN(C)CCCN(C)C
not listed: [10]
inactive: all other assays above

Nc1nc(Cl)nc2c1ncn2[C@H]1C[C@H](O)[C@@H](CO)O1
active: [2] 16.9 µM | [6] 0.494 µM | [10] 66.5 µM
inactive: all other assays above

CC(=O)[C@@]1(O)CC[C@H]2[C@@H]3CCC4=CC(=O)CC[C@]4(C)[C@H]3CC[C@@]21C
active: [2] 20.4 µM and 51.9 µM
inactive: [1] | [2] | [3] | [4] | [6] | [7] | [8] | [9] | [10]

COc1ccc(OC(F)(F)F)cc1CN[C@H]1CCCN[C@H]1c1ccccc1
active: [3] 11 µM | [5] 2.91 µM | [6] 6.74 µM | [7] 20 µM | [9] 26.9 µM
inactive: [1] | [2] | [4] | [8] | [10]

COC(=O)CCCC(=O)OC
not listed: [10]
inactive: all other assays above

CN(C)C(=O)NC1(c2ccccc2)CCN(CCC[C@]2(c3ccc(Cl)c(Cl)c3)CCCN(C(=O)c3ccccc3)C2)CC1
active: [1] 5.05 µM | [2] 2.84 µM | [3] 1.64 µM | [4] 4.31 µM | [6] 4.37 µM | [10] 4.2 µM
inactive: [5] | [7] | [8] | [9]

Cc1cc(Cc2ccc(N)c(C)c2)ccc1N
not listed: [10]
inactive: all other assays above

COC(=O)CCC(=O)OC
not listed: [10]
inactive: all other assays above

c1ccc2occc2c1
inactive: all assays above

CN(C)CCCN1c2ccccc2Sc2ccc(Cl)cc21
inactive: [1] | [2] | [10]
active: [3] 11.1 µM | [4] 11.1 µM | [5] 6.92 µM | [6] 5.43 µM | [7] 25.1 µM | [8] 36.8 µM | [9] 35.9 µM

CC(=O)O[C@]1(C(C)=O)CC[C@H]2[C@@H]3C=C(Cl)C4=CC(=O)[C@@H]5C[C@@H]5[C@]4(C)[C@H]3CC[C@@]21C
inactive: [1] | [2] | [3] | [4] | [6] | [7] | [8] | [9] | [10]
active: [1] 164 µM | [3] 48.4 µM [middle of 4 runs] | [4] 73.6 µM and 64.9 µM and 45.3 µM

CCCCC(CC)COP(=O)(OCC(CC)CCCC)OCC(CC)CCCC (stereo unspecified)
active: [7] 12.5 µM | [8] 20 µM | [9] 20 µM
not listed: [10]
inactive: all other assays above

CCC(C)N(C)C(=O)c1cc2ccccc2c(-c2ccccc2Cl)n1 (stereo unspecified)
active: [3] 16.8 µM | [4] 37 µM | [5] 27.3 µM
not listed: [10]
inactive: all other assays above

O=[Si]=O
inactive: all assays above

CO[C@@H]1COCC[C@@H]1N[C@@H]1CC[C@@](C(=O)N2CCc3ncc(C(F)(F)F)cc3C2)(C(C)C)C1
not listed: [10]
inactive: all other assays above

C=CCCCCCCCCCCCC
not listed: [10]
inactive: all other assays above

CC(=O)S[C@H](C(=O)N[C@H]1Cc2ccccc2[C@H]2CCC[C@@H](C(=O)O)N2C1=O)C(C)C
not listed: [10]
inactive: all other assays above

Cc1c(C)c2c(c(C)c1O)CCC(C)(COc1ccc(CC3SC(=O)NC3=O)cc1)O2 (stereo unspecified)
active: [3] 11 µM | [6] 33.5 µM | [7] 23.8 µM | [8] 35 µM | [9] 30.2 µM
inactive: all other assays above

CCCCCCC(C=O)=Cc1ccccc1
inactive: [1] | [2] | [4]
active: [3] 27.8 µM and 41 µM | [4] 159 µM | [6] 27.4 µM | [7] 36.6 µM | [8] 35.6 µM | [9] 36.6 µM | [10] 27.2 µM and 15.8 µM

O=C(O)c1[nH]n(-c2ccc(S(=O)(=O)O)cc2)c(=O)c1N=Nc1ccc(S(=O)(=O)O)cc1
inactive: all assays above

O=C1CCCCC1
not listed: [5]
inactive: all other assays above

CC(=O)OCC(COC(C)=O)OC(C)=O
not listed: [5] | [10]
inactive: all other assays above

CCCCC(CC)COC(=O)CCCCCCCC(=O)OCC(CC)CCCC (stereo unspecified)
inactive: all assays above

CCN(CC)CCOc1ccc(C(=C(Cl)c2ccccc2)c2ccccc2)cc1
inactive: [1] | [2] | [4] | [10]
active: [4] 7.1 µM | [6] 13.5 µM | [7] 6.51 µM | [8] 13.8 µM | [9] 12.4 µM

CCCC(=O)O
not listed: [5] | [10]
inactive: all other assays above

CS(=O)(=O)c1ccc([C@@H](C[C@H]2CCC(=O)C2)C(=O)Nc2cnccn2)cc1Cl
active: [3] 48.9 µM
inactive: all other assays above

CCCCC(CC)CO (stereo unspecified)
inactive: all assays above

C=CCc1ccc(OC)c(OC)c1
inactive: all assays above

CC(=O)OC1CC(C)OC(C)O1 (stereo unspecified)
active: [3] 68.9 µM
not listed: [5] | [10]
inactive: all other assays above

CCCCCCCCCCCCCCCCO
not listed: [5]
inactive: all other assays above

O=C(N[C@@H](c1ccccc1)[C@@H]1CCCCN1)c1cccc(C(F)(F)F)c1Cl
active: [1] 54 µM | [2] 53.2 µM | [3] 9.19 µM | [4] 22.6 µM | [6] 20 µM | [7] 20 µM
inactive: [8] | [9] | [10]

CC(C)COC(=O)CCCCC(=O)OCC(C)C
not listed: [5]
inactive: all other assays above

C#CC(O)C(CC)CCCC (stereo unspecified)
active: [2] 67.2 µM | [3] 53.3 µM
not listed: [5] | [10]
inactive: all other assays above
